Structures are written as SMILES. Values joined by “and” are separate entries in the source; they are usually repeats but may differ in a detail not shown here. Equal values may be shown once. In all, about 69,000 compounds went through this assay and about 2,600 (3.8%) were called active. The full list was thinned out, with actives kept by preference. Unmarked numbers belong to inactive results. Cut-off read from the data, not from the text of the source: active = activity change below about -70% (passing the limit was not always enough); inconclusive = no clear call, values can overlap the other calls.

Our source for the activity change, negative = inhibition values is PubChem BioAssay AID1259416 (Broad Institute, 2018).

The experiment is described as follows: inhibitors of Toxoplasma growth in IFN-γ-primed hosts – cell-based, primary screen (AID 1259416).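 Note: host cells are HeLa cells infected with Toxoplasma gondii.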 As to conditions: Toxoplasma gondii growth in IFN-gamma-treated host cells; stronger effect = lower value; concentration not given here.
Turning to `CCOC(=O)c1cccnc1-c1ccc(OC)nc1`, the activity change, negative = inhibition was 14.5%.

Consider `COCC(=O)N1CCC2(CC1)C(=O)N(c1cncnc1)c1ccccc12`, for which the activity change, negative = inhibition is -5.94%.

`COc1cccc(-c2nc3c(s2)CN(C(=O)Nc2ccc(C)c(F)c2)CC3)c1`: the activity change, negative = inhibition was -89.9% (active).

`CN1C2CCN(Cc3nccs3)CC2C[C@H]1Cn1cncn1` (some centres not stated): the activity change, negative = inhibition was 4.21%.

`CC1CCN(c2cncnc2-n2cc(NC(=O)CC3CCCCC3)cn2)CC1`: the activity change, negative = inhibition is -88.5% (active).

Consider `CSc1nnc(SC)n1CCNC(=O)Nc1cccc(Cl)c1`, for which the activity change, negative = inhibition is -80.6% (active).

For the molecule `O=C(NC1CCCCC1)c1nc(Nc2ccccc2)c2ccccc2n1`, the activity change, negative = inhibition was -55.7%.

Turning to `COc1ccc2c(C3C(=O)c4ccccc4C3=O)nccc2c1`, the activity change, negative = inhibition was -108% (active).

For `C[C@H](CO)N1C[C@H](C)[C@H](CN(C)Cc2ccncc2)Oc2ccc(NS(=O)(=O)c3ccc(F)cc3)cc2CC1=O`, the activity change, negative = inhibition was 33.3%.

`O=C(NCc1cccnc1)C1=NOC2(CCCN(C(=O)Cc3ccc(F)cc3)C2)C1` (configuration not stated): the activity change, negative = inhibition was 53.7%.

Take `CCCCCC(O)c1cccc(OCc2ccc3ccccc3n2)c1` (configuration not stated): the activity change, negative = inhibition is 74.5% and 28.6%.

Take `Cc1ccn(CC(=O)N2CCN3CCNC(=O)C3C2)n1` (configuration not stated): the activity change, negative = inhibition is -2.78%.

On to `C[C@H]1CN([C@@H](C)CO)S(=O)(=O)c2ccc(C#Cc3cccc(F)c3)cc2O[C@@H]1CN(C)S(=O)(=O)c1cn(C)cn1`, for which the activity change, negative = inhibition is -91.2% (active).

Turning to `Cc1ccc2oc(CN(CCCO)Cc3sccc3C)c(C)c2c1`, the activity change, negative = inhibition was -33.4%.

In the case of `OCCn1c(-c2ccc(-c3ccn[nH]3)cc2)nc2ccccc21`, the activity change, negative = inhibition was 92.2%.

In the case of `O=S(=O)(c1ccc2c(c1)OCCO2)N1CCN(c2ccc(C(F)(F)F)cn2)CC1`, the activity change, negative = inhibition is -88% (active).

With `Cc1ccc(S(=O)(=O)Nc2cccc3c2O[C@H](CN(C)C(=O)Nc2ccc(C(F)(F)F)cc2)[C@@H](C)CN([C@@H](C)CO)C3=O)cc1`, the activity change, negative = inhibition is 16.3%.

As to `CC(C)c1cc(C(=O)NCCCc2nc3ccccc3n2C)n(C)n1`, the activity change, negative = inhibition was -0.0637%.

For the molecule `O=C(/C=C/c1ccc(CN(CCO)CCc2c[nH]c3ccccc23)cc1)NO`, the activity change, negative = inhibition is -85.7% (active).

Take `Cc1sccc1C(=O)N1CCC2(CC1)CC(NS(C)(=O)=O)C2`: the activity change, negative = inhibition was 6.5%.

For `O=C(C1CCCCC1)N1CCC2(CC1)Nc1ccc(Cl)cc1-n1cccc12`, the activity change, negative = inhibition is -85.4% (active).

On to `COc1ccc(S(=O)(=O)CCNS(=O)(=O)N2CCCC(C)C2)cc1` (configuration not stated), for which the activity change, negative = inhibition is 2.67%.

Consider `Cc1c(CN(C)C(=O)COc2cccnc2)[nH]c2ccccc12`, for which the activity change, negative = inhibition was 66.9%.

`CN(Cc1ccoc1)c1nc(-c2cccnc2)nc2c1cnn2C`: the activity change, negative = inhibition is -58.5%.

For `CC[C@H]1CN(C(=O)CCc2cnccn2)CC[C@@]1(C)O`, the activity change, negative = inhibition is -44.1%.

Consider `CN(C)C(=O)CN1CC2CN(Cc3ccncc3)CCC2(c2ccccc2)C1` (configuration not stated), for which the activity change, negative = inhibition is -2.67%.

Take `CC(=O)Nc1ccc(NC(=O)CSc2nnnn2C2CCCCC2)cc1`: the activity change, negative = inhibition was 2.96%.

Regarding `CNC(=O)c1sc2ccccc2c1C1CCC(CNS(=O)(=O)c2cnn(C)c2)CC1` (configuration not stated), the activity change, negative = inhibition is -10.6%.

As for `Cc1cc(N2CCN(c3nc(C)cc(C)n3)CC2)ncn1`, the activity change, negative = inhibition was 3.08%.

For `COc1ccccc1C(=O)Nc1ccc(N2CCN(C)CC2)cc1`, the activity change, negative = inhibition was -6.5%.

`COc1cccc(-c2nc3c(s2)CN(S(=O)(=O)c2cccc(F)c2)CC3)c1`: the activity change, negative = inhibition is -87.6% (active).

For `O=c1[nH]c2ccccc2n1C1CCN(CCOc2ccccc2)CC1`, the activity change, negative = inhibition is -49.4%.

Consider `COCCc1noc(CN2CCCC2c2ccccn2)n1` (configuration not stated), for which the activity change, negative = inhibition is 8.04%.

As to `Cn1c(SCc2csc(C3CCCCC3)n2)nc2ccccc2c1=O`, the activity change, negative = inhibition is -80.1% (active).

`N#C/C(=C\c1ccc(O)c(O)c1)C(=O)NCc1ccccc1`: the activity change, negative = inhibition was 5.59%.

For `CC(C)(C)CN1CC2CN(C(=O)Nc3ccccc3)CC21` (configuration not stated), the activity change, negative = inhibition was -37.8%.

For `COCC1CCN(c2nc(C(C)(C)C)nc3c2cnn3C)C1` (configuration not stated), the activity change, negative = inhibition was -12.1%.

With `CC1(C)[C@@H](O[C@H]2O[C@H](C(=O)O)[C@@H](O)[C@H](O)[C@@H]2O[C@@H]2O[C@H](C(=O)O)[C@@H](O)[C@H](O)[C@H]2O)CC[C@@]2(C)[C@H]3C(=O)C=C4[C@@H]5C[C@@](C)(C(=O)O)CC[C@]5(C)CC[C@@]4(C)[C@]3(C)CC[C@@H]12`, the activity change, negative = inhibition was 15.6%.

`Clc1cccnc1-c1cccc2[nH]ccc12`: the activity change, negative = inhibition is 9.34%.

For `CC(=O)N1CCn2c(-c3cnn(C)c3)cnc2C12CCN(S(=O)(=O)C1CC1)CC2`, the activity change, negative = inhibition was 7.11%.

Take `CCc1ccccc1NC(=O)Cn1ncc2c(N(CC)CC)ncnc21`: the activity change, negative = inhibition was -34.2%.

Regarding `COc1ccccc1NC(=O)Cn1ncc2c(N3CCN(c4ccccc4)CC3)ncnc21`, the activity change, negative = inhibition is 74%.

`Cc1cc(NC(=O)CC2CCCCC2)n(-c2ncnc3c2cnn3-c2ccc(Cl)cc2)n1`: the activity change, negative = inhibition was 16.1%.

`C=CCOCC1c2c(ncn2C(C)C)CCN1C(=O)CC` (configuration not stated): the activity change, negative = inhibition was -6.91%.

Turning to `Cc1noc(C)c1S(=O)(=O)Nc1cccc2c1O[C@H](CN(C)Cc1ccc(C(F)(F)F)cc1)[C@H](C)CN([C@@H](C)CO)C2=O`, the activity change, negative = inhibition is 25.4%.

In the case of `CCCCCCCCCc1ccc(OCCOCCOCCOCCOCCOCCOCCOCCOCCO)cc1`, the activity change, negative = inhibition was -80.7% (active).

For the molecule `Cn1nc(C2CCN(c3cnccn3)CC2)n(-c2ccccc2)c1=O`, the activity change, negative = inhibition was 2.02%.

For the molecule `OC(Cn1cnc(-c2ccccc2)c1-c1ccccc1)Cn1c2ccccc2c2ccccc21` (configuration not stated), the activity change, negative = inhibition was -85.9% (active).

Consider `c1ccc(N2CCC3(COCCN(c4ncccn4)C3)C2)nc1` (configuration not stated), for which the activity change, negative = inhibition was -3.03%.

For the molecule `CN1CCN([C@H]2CN(Cc3ncc[nH]3)C[C@@H]2O)CC1`, the activity change, negative = inhibition was 28%.

For the molecule `COCC1CN(c2ccc(C)nn2)Cc2cnn(C)c21` (configuration not stated), the activity change, negative = inhibition was -0.315%.

Take `O=C1NCCc2[nH]c(-c3ccncc3)cc21`: the activity change, negative = inhibition is -85.6% (active).

In the case of `COc1cccc(C2=NN(C(=O)C(C)C)C(O)(C(F)(F)F)C2)c1` (configuration not stated), the activity change, negative = inhibition is -0.0765%.

Consider `O=C(CCn1cnnn1)NCc1cnn2ccccc12`, for which the activity change, negative = inhibition was 1.34%.

As for `CC(C)CN1CCC2(C=C(C(=O)N(C)C)c3ccccc32)CC1`, the activity change, negative = inhibition was -81.7% (active).

For `CCSc1nc(CC(=O)NCc2nnc3n2CCC3)cs1`, the activity change, negative = inhibition was -48.7%.

Consider `O=C(Cn1c(C(=O)c2ccccc2)nc2ccccc21)c1ccc(Br)cc1`, for which the activity change, negative = inhibition was -103% (active).

For `Cc1cccc2[nH]nc(-c3cc(NCCN(C)C)nc4[nH]ccc34)c12`, the activity change, negative = inhibition is -0.259%.

In the case of `CO[C@@H]1CN(C)C(=O)c2ccc(NS(C)(=O)=O)cc2OC[C@@H](C)N(CC2CC2)C[C@@H]1C`, the activity change, negative = inhibition was -56.4%.

Turning to `Cn1nnc(-c2ccc(C(=O)NC(CN3CCCCC3)c3ccccc3)cc2)n1` (configuration not stated), the activity change, negative = inhibition was -0.396%.

`COc1ccc(-c2noc(CSc3nc(C)cc(=O)[nH]3)n2)cc1OC`: the activity change, negative = inhibition is 32.8%.

Regarding `CCc1[nH]c2c(CNS(=O)(=O)N(C)C)cc(C)cc2c1C`, the activity change, negative = inhibition was -4.66%.

Regarding `Clc1ccc(C(Cn2ccnc2)OCc2ccsc2Cl)c(Cl)c1` (configuration not stated), the activity change, negative = inhibition is -59.6% and 3.6%.

As for `CC(C)CN1CC[C@H]2[C@H](CC1)S(=O)(=O)CCN2C(=O)c1ccccc1`, the activity change, negative = inhibition was 3.93%.

Take `CO[C@@H]1CN(C)C(=O)c2cc(NC(=O)NC3CCCCC3)ccc2OC[C@H](C)N(CC2CCOCC2)C[C@H]1C`: the activity change, negative = inhibition was -30.9%.

For the molecule `O=S(=O)(c1ccc(F)c(F)c1)N1CCC2(CC1)Nc1ccc(Cl)cc1-n1cccc12`, the activity change, negative = inhibition is 17.6%.

With `Cc1ccc(-c2ccccc2-n2cnnc2)o1`, the activity change, negative = inhibition was -6.57%.

As to `O=C(O)c1ccc(NC(=S)NCc2cccs2)cc1`, the activity change, negative = inhibition is 33.4%.

Consider `CN(C)C(=O)[C@@H]1CCS(=O)(=O)[C@H]2CN(C(=O)NCc3ccccc3)C[C@@H]12`, for which the activity change, negative = inhibition is 7.18%.

For `COc1cccc(CC2(CO)CCN(c3ncnc4sccc34)CC2)c1`, the activity change, negative = inhibition was -61.2%.

For `Cc1noc(C)c1S(=O)(=O)N(C)C[C@@H]1OCCCC[C@H](C)Oc2ccc(NC(=O)CCC(F)(F)F)cc2C(=O)N([C@H](C)CO)C[C@H]1C`, the activity change, negative = inhibition is 94.9%.

Consider `CCSCCN(C(=O)c1nnc2nc(C)cc(C)n12)C1CCCCC1`, for which the activity change, negative = inhibition was -3.21%.

On to `CC(C)c1noc(C2CCCN(C(=O)c3cccc4ccnn34)C2)n1` (configuration not stated), for which the activity change, negative = inhibition is 88%.

For the molecule `COc1cc2c(cc1CNC(=O)c1cc3n(n1)CCCN(C)C3)CCC2`, the activity change, negative = inhibition was 5.16%.

On to `Cc1ccc(C2(O)CCN(C(=O)c3noc(C)c3CO)CC2)nc1`, for which the activity change, negative = inhibition is -2.58%.

Take `COc1cccc(OCC(=O)NCCc2sc(-c3cccc(F)c3)nc2C)c1`: the activity change, negative = inhibition is 11.4%.

For `C[C@@H]1CN([C@H](C)CO)C(=O)c2cc(NS(=O)(=O)c3ccccc3)ccc2O[C@@H](C)CCCCO[C@H]1CN(C)C(=O)C1CCCCC1`, the activity change, negative = inhibition is -116% (active).

Turning to `C[C@@H]1CCCCO[C@H](CN(C)C(=O)CCCN(C)C)[C@H](C)CN([C@@H](C)CO)C(=O)c2cc(NS(=O)(=O)c3ccc(Cl)cc3)ccc2O1`, the activity change, negative = inhibition is -84.8% (active).

As for `COc1cccc(-c2nc(C)c(-c3ccc(SCc4cccc5ccccc45)nn3)s2)c1`, the activity change, negative = inhibition was -1.38%.

Consider `COc1ccc(NC(=O)N2CCc3nc(-c4ccccc4)sc3C2)cc1OC`, for which the activity change, negative = inhibition is 32.4%.

For `O=C(CC1CCN(Cc2ccccn2)CC1)Nc1ccc(OC2CCCC2)cc1`, the activity change, negative = inhibition is -69.9%.

Take `COCC(=O)Nc1ccc(-c2nc(-c3cc(C)ccc3C)co2)cc1`: the activity change, negative = inhibition was 11.3%.

For the molecule `Cc1cc(C(=O)N2CCC3(CC2)CNC(=O)O3)c2ccc(F)cc2n1`, the activity change, negative = inhibition was 0.544%.

`CN1CCO[C@@H]2CN(C(=O)CC3Cc4ccccc4C3)C[C@@H]2C1`: the activity change, negative = inhibition is 112%.

On to `CCOC(=O)c1nc(N2CCC(c3ccccc3)C2)c2ccccc2n1` (configuration not stated), for which the activity change, negative = inhibition is 11.8%.

As for `O=C(Nc1ccc(F)cc1F)c1c(O)c2ccccc2n(-c2ccccc2)c1=O`, the activity change, negative = inhibition was 24%.

In the case of `Cc1ccccc1NC(=O)c1ccc2ccc(N3CCN(CC4CC4)CC3)n2c1`, the activity change, negative = inhibition is 2.07%.
